The source made the active and inactive calls. Rule for the calls: active = hit-call score of the fitted dose curve at least 0.9, where 1 is the maximum; inactive = score below 0.9.

Common to all, as to settings: mRNA level, 48 h; actives raise or lower the signal
Read-out in assay [1]: ABC Transporter (ABCC3), ABCC3 (gene 8714)
As to the kind of experiment: LTEA_HepaRG_ABCC3: Life Technologies and Expression Analysis (LTEA) Assay for ABC Transporter (ABCC3) using HepaRG (AID 2283462). Summed up: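 Transcript level by TaqMan qRT-PCR, normalised to three housekeeping genes, fitted in both directions relative to vehicle. Chemicals tested in duplicate at eight half-log concentrations up to 100 uM for 48 h on HepaRG cells (0.5% DMSO).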

Read-out in assay [2]: ABC Transporter (ABCB11), ABCB11 (gene 8647)
The assay can be described thus: LTEA_HepaRG_ABCB11: Life Technologies and Expression Analysis (LTEA) Assay for ABC Transporter (ABCB11) using HepaRG (AID 2283463). Summed up: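 ABCB11 transcript levels quantified by TaqMan qRT-PCR against three housekeeping genes after 48 h chemical exposure of HepaRG cultures. Concentrations up to 100 uM in half-log steps, 0.5% DMSO vehicle; both induction and suppression scored.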

Read-out in assay [3]: ABC Transporter (ABCC2), ABCC2 (gene 1244)
As to the kind of experiment: LTEA_HepaRG_ABCC2: Life Technologies and Expression Analysis (LTEA) Assay for ABC Transporter (ABCC2) using HepaRG (AID 2283464). Summed up: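 Endpoint is ABCC2 transcript level from qRT-PCR, normalized to three housekeeping genes and fitted bidirectionally relative to DMSO. Human HepaRG cells received test chemical for 48 h at up to 100 uM (8 points, half-log steps, 0.5% DMSO), duplicate wells.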

Read-out in assay [4]: Broad substrate specificity ATP-binding cassette transporter ABCG2 (Homo sapiens) (UniProt Q9UNQ0)
As to the kind of experiment: LTEA_HepaRG_ABCG2: Life Technologies and Expression Analysis (LTEA) Assay for ABC Transporter (ABCG2) using HepaRG (AID 2283465). An outline of the steps: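 ABCG2 transcript was quantified by TaqMan qRT-PCR against three housekeeping genes in HepaRG cells. Cells were treated in duplicate for 48 h across an 8-point half-log series up to 100 uM, with 0.5% DMSO vehicle. Gain or loss versus DMSO was fit.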

Read-out in assay [5]: ATP-citrate lyase (ACLY), ACLY (gene 47)
As to the kind of experiment: LTEA_HepaRG_ACLY: Life Technologies and Expression Analysis (LTEA) Assay for ATP-citrate lyase (ACLY) using HepaRG (AID 2283466). Summed up:
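ACLY mRNA quantified by qRT-PCR on Fluidigm arrays against three housekeeping genes, after 48 h chemical treatment of HepaRG cells (top concentration 100 uM, half-log steps, 0.5% DMSO vehicle). Up- or down-regulation fitted relative to DMSO.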

Read-out in assay [6]: Peroxisomal acyl-coenzyme A oxidase 1 (ACOX1) gene, ACOX1 (gene 51)
As to the kind of experiment: LTEA_HepaRG_ACOX1: Life Technologies and Expression Analysis (LTEA) Assay for Peroxisomal acyl-coenzyme A oxidase 1 (ACOX1) gene using HepaRG (AID 2283467). Summed up: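 ACOX1 transcript levels were quantified by TaqMan qRT-PCR against three housekeeping genes after 48 h chemical exposure of differentiated human HepaRG cells. Exposure used eight half-log steps topping at 100 uM, 0.5% DMSO vehicle, in duplicate. Bidirectional curve fits were made relative to DMSO.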

Read-out in assay [7]: Alkaline Phosphatase, Placental (ALPP) gene, ALPP (gene 250)
As to the kind of experiment: LTEA_HepaRG_ALPP: Life Technologies and Expression Analysis (LTEA) Assay for Alkaline Phosphatase, Placental (ALPP) gene using HepaRG (AID 2283468).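 For AC50: differentiated human HepaRG liver cells in serum-free induction medium.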 Summed up:
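ALPP transcript level, measured by qRT-PCR and normalized to three housekeeping genes (ACTB, GAPDH, POLR2A), after 48 h dosing of differentiated HepaRG in serum-free induction medium. Top concentration 100 uM with half-log dilutions (8 points, 0.5% DMSO, duplicates); bidirectional fitting relative to DMSO.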

Read-out in assay [8]: Bcl-2 (BAD) gene, BAD (gene 572)
The assay can be described thus: LTEA_HepaRG_BAD: Life Technologies and Expression Analysis (LTEA) Assay for Bcl-2 (BAD) gene using HepaRG (AID 2283469). An outline of the steps:
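Read-out: qRT-PCR of BAD mRNA, normalized to three housekeeping genes. Human HepaRG cultures got 48 h chemical exposure in 0.5% DMSO, duplicate eight-point half-log series topping at 100 uM. Gain or loss of signal fitted versus DMSO vehicle.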

Read-out in assay [9]: Bcl-2 (BAX) gene, BAX (gene 581)
The assay can be described thus: LTEA_HepaRG_BAX: Life Technologies and Expression Analysis (LTEA) Assay for Bcl-2 (BAX) gene using HepaRG (AID 2283470). An outline of the steps: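 Cells were thawed, plated for 48 h, moved to serum-free induction medium and dosed for 48 h (highest concentration 100 uM, half-log steps, 0.5% DMSO). Total RNA was then analysed for BAX expression by qRT-PCR.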

Read-out in assay [10]: adenosine kinase (ADK) gene, ADK (gene 132)
As to the kind of experiment: LTEA_HepaRG_ADK: Life Technologies and Expression Analysis (LTEA) Assay for adenosine kinase (ADK) gene using HepaRG (AID 2283471). Summed up:
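Read-out is ADK transcript level measured by qRT-PCR and normalised to three housekeeping genes. Cells are human HepaRG, dosed for 48 h at up to 100 uM in 0.5% DMSO. Gain or loss of signal is fitted against DMSO controls.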

Read-out in assay [11]: Alpha-fetoprotein (AFP) gene, AFP (gene 174)
The assay can be described thus: LTEA_HepaRG_AFP: Life Technologies and Expression Analysis (LTEA) Assay for Alpha-fetoprotein (AFP) gene using HepaRG (AID 2283472). Summed up: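 Chemicals were tested on differentiated HepaRG cells for 48 hours at eight concentrations up to 100 uM, with 0.5% DMSO as vehicle. AFP expression was then quantified by qRT-PCR and analyzed for gain or loss relative to DMSO.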

Read-out in assay [12]: BCL2L11 (gene 10018)
As to the kind of experiment: LTEA_HepaRG_BCL2L11: Life Technologies and Expression Analysis (LTEA) Assay for Bcl-2 (BCL2L11) gene using HepaRG (AID 2283473). An outline of the steps:
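BCL2L11 transcript levels are measured by Fluidigm qRT-PCR, normalized to three housekeeping genes. HepaRG cultures were plated 48 h, then treated 48 h with test chemical (top 100 uM, half-log, 0.5% DMSO vehicle); curves were fitted bidirectionally against DMSO.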

Read-out in assay [13]: Apolipoprotein A-V (APOA5) gene, APOA5 (gene 116519)
The assay can be described thus: LTEA_HepaRG_APOA5: Life Technologies and Expression Analysis (LTEA) Assay for Apolipoprotein A-V (APOA5) gene using HepaRG (AID 2283474). Summed up: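 APOA5 transcript levels were quantified by qRT-PCR, normalized to three housekeeping genes, after 48 h chemical treatment of HepaRG cells (8 points, 100 uM maximum, half-log steps, 0.5% DMSO). Curves fitted in both directions against vehicle.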

Read-out in assay [14]: Apoptosis regulator Bcl-2 (Homo sapiens) (UniProt P10415)
The assay can be described thus: LTEA_HepaRG_BCL2: Life Technologies and Expression Analysis (LTEA) Assay for Bcl-2 gene using HepaRG (AID 2283475). An outline of the steps: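 Plated human HepaRG cells are exposed to test chemicals for 48 h across eight concentrations from 100 uM downward in half-log steps (0.5% DMSO). BCL2 expression is then measured by qRT-PCR with housekeeping normalisation and fitted bidirectionally against vehicle.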

Read-out in assay [15]: Caspase-3 (Homo sapiens) (UniProt P42574)
The assay can be described thus: LTEA_HepaRG_CASP3: Life Technologies and Expression Analysis (LTEA) Assay for cysteine-aspartic acid protease (CASP3) using HepaRG (AID 2283477). An outline of the steps:
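Expression of CASP3 was quantified by TaqMan qRT-PCR against three housekeeping genes (ACTB, GAPDH, POLR2A), bidirectionally versus 0.5% DMSO. HepaRG cultures received compounds in duplicate, top 100 uM with half-log steps, for 48 h in serum-free induction medium.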

Read-out in assay [16]: Cytochrome P450 (CYP24A1), CYP24A1 (gene 1591)
As to the kind of experiment: LTEA_HepaRG_CYP24A1: Life Technologies and Expression Analysis (LTEA) Assay for Cytochrome P450 (CYP24A1) using HepaRG (AID 2283478). An outline of the steps:
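mRNA of CYP24A1 quantified by TaqMan qRT-PCR (ACTB/GAPDH/POLR2A normalization) after 48 h chemical exposure of HepaRG cells, top concentration 100 uM, half-log steps, 0.5% DMSO vehicle, duplicates. Curves fitted bidirectionally against DMSO baseline.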

Read-out in assay [17]: Cytochrome P450 (CYP1A2), CYP1A2 (gene 1544)
As to the kind of experiment: LTEA_HepaRG_CYP1A2: Life Technologies and Expression Analysis (LTEA) Assay for Cytochrome P450 (CYP1A2) using HepaRG (AID 2283479). Summed up: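 CYP1A2 transcript measured by TaqMan qRT-PCR against three housekeeping genes after 48-hour chemical exposure of HepaRG cells. Eight-point half-log series topping at 100 uM in 0.5% DMSO, duplicates; gain or loss fitted relative to vehicle.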

Read-out in assay [18]: cysteine-aspartic acid protease (CASP8), CASP8 (gene 841)
The assay can be described thus: LTEA_HepaRG_CASP8: Life Technologies and Expression Analysis (LTEA) Assay for cysteine-aspartic acid protease (CASP8) using HepaRG (AID 2283480). An outline of the steps:
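CASP8 transcript measured by TaqMan qRT-PCR with ACTB/GAPDH/POLR2A normalization, after 48 h chemical exposure of HepaRG cells in serum-free induction medium. Eight concentrations, top 100 uM, half-log steps, 0.5% DMSO vehicle; fits in both directions versus DMSO.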

Read-out in assay [19]: Cytochrome P450 (CYP2B6), CYP2B6 (gene 1555)
The assay can be described thus: LTEA_HepaRG_CYP2B6: Life Technologies and Expression Analysis (LTEA) Assay for Cytochrome P450 (CYP2B6) using HepaRG (AID 2283481). Summed up: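 CYP2B6 transcript level quantified by qRT-PCR against three housekeeping genes, fitted bidirectionally relative to DMSO. HepaRG cultures received chemicals for 48 h, 8-point half-log series from 100 uM in 0.5% DMSO, duplicate wells, serum-free induction medium.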

Read-out in assay [20]: Bcl-2 (BID) gene, BID (gene 637)
As to the kind of experiment: LTEA_HepaRG_BID: Life Technologies and Expression Analysis (LTEA) Assay for Bcl-2 (BID) gene using HepaRG (AID 2283476). An outline of the steps: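 Cells are plated, cultured 48 h, switched to serum-free induction medium, then dosed 48 h (100 uM top, half-log steps, 0.5% DMSO). RNA is isolated and BID expression read by qRT-PCR.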

Broad substrate specificity ATP-binding cassette transporter ABCG2 (Homo sapiens), sequence (Q9UNQ0 whole entry, looked up): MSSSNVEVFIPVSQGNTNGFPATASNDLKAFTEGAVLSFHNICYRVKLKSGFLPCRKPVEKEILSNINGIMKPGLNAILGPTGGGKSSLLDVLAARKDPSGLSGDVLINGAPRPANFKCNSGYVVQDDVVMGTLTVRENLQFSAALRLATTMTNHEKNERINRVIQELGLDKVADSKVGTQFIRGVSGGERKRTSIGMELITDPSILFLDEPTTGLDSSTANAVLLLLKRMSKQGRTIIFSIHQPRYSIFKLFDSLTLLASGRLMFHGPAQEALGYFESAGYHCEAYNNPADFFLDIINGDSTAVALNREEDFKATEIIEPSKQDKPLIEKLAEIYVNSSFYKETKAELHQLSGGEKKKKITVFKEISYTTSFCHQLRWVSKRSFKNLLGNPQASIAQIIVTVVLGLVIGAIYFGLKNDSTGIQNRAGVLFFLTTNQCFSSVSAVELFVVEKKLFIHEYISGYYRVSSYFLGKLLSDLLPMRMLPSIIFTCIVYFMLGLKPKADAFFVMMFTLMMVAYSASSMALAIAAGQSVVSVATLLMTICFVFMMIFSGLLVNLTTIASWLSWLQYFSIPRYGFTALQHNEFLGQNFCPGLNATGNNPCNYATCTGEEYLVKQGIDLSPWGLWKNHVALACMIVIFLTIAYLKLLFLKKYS
Caspase-3 (Homo sapiens), sequence (P42574 whole entry, looked up): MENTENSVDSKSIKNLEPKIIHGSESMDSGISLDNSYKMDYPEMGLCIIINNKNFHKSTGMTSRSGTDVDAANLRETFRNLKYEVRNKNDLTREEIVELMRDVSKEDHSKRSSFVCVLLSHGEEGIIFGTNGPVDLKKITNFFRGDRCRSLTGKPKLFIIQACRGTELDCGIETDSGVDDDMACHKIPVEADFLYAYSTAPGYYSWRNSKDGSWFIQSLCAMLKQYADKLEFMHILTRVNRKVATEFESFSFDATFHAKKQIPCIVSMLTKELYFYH
Apoptosis regulator Bcl-2 (Homo sapiens), sequence (P10415 whole entry, looked up): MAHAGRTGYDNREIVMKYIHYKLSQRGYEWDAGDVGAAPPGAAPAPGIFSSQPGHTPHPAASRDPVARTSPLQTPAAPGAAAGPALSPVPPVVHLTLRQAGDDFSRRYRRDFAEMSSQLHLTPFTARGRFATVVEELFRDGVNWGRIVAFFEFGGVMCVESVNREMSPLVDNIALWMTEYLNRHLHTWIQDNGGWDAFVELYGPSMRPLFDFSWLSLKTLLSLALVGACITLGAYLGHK

With `COc1ccc(C(=CC(=O)N2CCOCC2)c2ccc(Cl)cc2)cc1OC`, the compound was called inactive in assay [1], in assay [2], in [4], in assay [5], in assay [6] and in assay [7]. For the same compound, the compound was classed as inactive in assay [8], in [9], in assay [10], in assay [11], in assay [12] and in assay [13]. Further, the call in [14], in [15], in assay [16], in assay [17] and in [18] was inactive. Moreover, the AC50 (in general, the concentration giving half of the maximal activity seen) in [3] is 11 µM (active); in assay [19], 0.00252 µM (active).
For `CCOP(=S)(Oc1cnc(C(C)(C)C)nc1)OC(C)C` (centres undefined), the outcome in assay [1], in assay [3], in assay [4], in [7], in assay [8] and in assay [9] was inactive. For the same compound, the result in [10], in assay [12], in [13], in assay [14], in [15] and in assay [16] was inactive. For the same compound, the result in assay [17] was inactive. The concentration at half-maximal activity (AC50) is 1.84 µM (active) in assay [2]; 85.6 µM (active) in [5]; 2.27 µM (active) in [6]; 19.4 µM (active) in [11]; 4.96 µM (active) in assay [19].
For the compound `CCCOCC(=Nc1ccc(Cl)cc1C(F)(F)F)n1ccnc1`, the result in [1], in assay [8], in assay [12], in assay [13], in [14] and in [15] was inactive. The outcome in assay [16] and in assay [17] was inactive. Further, the AC50 is 17.6 µM (active) in assay [2]; 78.4 µM (active) in assay [3]; 15.8 µM (active) in [4]; 88.6 µM (active) in [5]; 72.2 µM (active) in assay [6]; 15.8 µM (active) in assay [7]. Moreover, the half-maximal activity concentration (AC50) in assay [9] is 21.7 µM (active); in [10], 78.5 µM (active); in [11] it was 15.8 µM (active); in [19], 30.4 µM (active).
As for `CC(=NC#N)N(C)Cc1ccc(Cl)nc1`, the result in [1], in assay [2], in [3], in [4], in [5] and in assay [6] was inactive. The outcome in [7], in assay [8], in [9], in assay [10], in assay [11] and in assay [12] was inactive. For the same compound, the compound was called inactive in assay [13], in assay [14], in [20], in assay [15], in assay [16] and in assay [17]. The result in [18] was inactive. In assay [19], the AC50 is 50 µM (active).
As for `CCOP(=S)(OCC)Oc1cc(C)nc(C(C)C)n1`, the outcome in assay [1], in assay [2], in assay [3], in assay [4], in assay [5] and in [6] was inactive. Further, the call in assay [7], in assay [8], in assay [9], in [10], in assay [11] and in assay [12] was inactive. The compound was classed as inactive in [13], in assay [14], in [15], in assay [16] and in [18]. Further, the concentration at half-maximal activity (AC50) in [17] was 29.3 µM (active); in assay [19] it was 2.5 µM (active).

The record behind these values is PubChem BioAssay (EPA / NIEHS).
